The panel holds about 83,000 compounds, 20% with a hit somewhere; the sample as a whole holds those more often.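 A percent growth of 40 corresponds to 60% growth inhibition; 0 means no net growth; -100 means all cells died. Active threshold: below 10.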 Values without a mark were called inactive. Calls of active or inactive are those of the source.
Experiments:
Assay in all cases: NCI-60 one-dose screen, 48 h (100 = growth as untreated, 0 = no growth, -100 = all killed)
Details in all cases: 10 µM unless noted
SR leukemia = system: SR leukemia
RPMI-8226 leukemia = system: RPMI-8226 leukemia
OVCAR-8 ovarian = system: OVCAR-8 ovarian
OVCAR-5 ovarian = system: OVCAR-5 ovarian
OVCAR-4 ovarian = system: OVCAR-4 ovarian
SK-OV-3 ovarian = system: SK-OV-3 ovarian
IGROV1 ovarian = system: IGROV1 ovarian
HS 578T breast = system: HS 578T breast
NCI/ADR-RES ovarian = system: NCI/ADR-RES ovarian
OVCAR-3 ovarian = system: OVCAR-3 ovarian

`CC(C)(C)c1cc(NC(=O)Nc2ccc(-c3cn4c5c(sc4n3)CCc3c[nH]cc3-5)cc2)no1` was tested, and the growth (SR leukemia) was 2.1% (active), the growth (RPMI-8226 leukemia) was -18.6% (active) and the growth (OVCAR-8 ovarian) was 32.7%. It also gave a growth (OVCAR-5 ovarian) of 47.7%, a growth (OVCAR-4 ovarian) of 49% and a growth (SK-OV-3 ovarian) of 33.7%. For the same compound, the growth (IGROV1 ovarian) was 38%, the growth (HS 578T breast) was -10.4% (active) and the growth (NCI/ADR-RES ovarian) was 29%.
Compound `O=C(CCCCCCN1CC(=O)N2[C@@H](C3CC3)c3[nH]c4ccccc4c3C[C@H]2C1=O)NO` has a growth (SR leukemia) of 36.5%, a growth (RPMI-8226 leukemia) of 56.2% and a growth (OVCAR-8 ovarian) of 37.5%. It also gave a growth (OVCAR-5 ovarian) of 71.8%, a growth (OVCAR-4 ovarian) of 97.6% and a growth (SK-OV-3 ovarian) of 102%. The growth (IGROV1 ovarian) was 89.2%, the growth (HS 578T breast) was 62% and the growth (NCI/ADR-RES ovarian) was 75.7%.
For `O=C(/C=C/c1ccc(Cl)c(Cl)c1)Nc1ncc(Cc2ccc(Cl)c(Cl)c2)s1`, the growth (SR leukemia) was 38%, the growth (RPMI-8226 leukemia) was 81.2% and the growth (OVCAR-8 ovarian) was 44%. It also gave a growth (OVCAR-5 ovarian) of 59.6%, a growth (OVCAR-4 ovarian) of 34% and a growth (SK-OV-3 ovarian) of 77.1%. The growth (IGROV1 ovarian) was 60.6%, the growth (HS 578T breast) was 76.4% and the growth (NCI/ADR-RES ovarian) was 52.8%.
For `N#CC1=C2NCCCNc3oc(nc3C#N)Cc3ccccc3CC(=N1)O2`, the growth (SR leukemia) was 36.6%, the growth (RPMI-8226 leukemia) was 19.9% and the growth (OVCAR-8 ovarian) was 97.4%. The growth (OVCAR-5 ovarian) was 102%, the growth (OVCAR-4 ovarian) was 94.5% and the growth (SK-OV-3 ovarian) was 102%. It also gave a growth (IGROV1 ovarian) of 93.4%, a growth (HS 578T breast) of 92.4% and a growth (NCI/ADR-RES ovarian) of 97.8%.
`O=C(Nc1ccc(Cl)c(C(F)(F)F)c1)Nc1ccc2oc(=O)ccc2c1` was tested, and the growth (SR leukemia) was 45.6%, the growth (RPMI-8226 leukemia) was -1.56% (active) and the growth (OVCAR-8 ovarian) was 43.4%. It also gave a growth (OVCAR-5 ovarian) of 75.6%, a growth (OVCAR-4 ovarian) of 43.3% and a growth (SK-OV-3 ovarian) of 81%. The growth (IGROV1 ovarian) was 30.7%, the growth (HS 578T breast) was 83.1% and the growth (NCI/ADR-RES ovarian) was 19.6%.
Compound `N#C/C(=C\c1ccc(-c2ccc(Cl)c(Cl)c2)o1)C(=O)Nc1ncc(Cc2ccc(Cl)cc2)s1` has a growth (SR leukemia) of 16%, a growth (RPMI-8226 leukemia) of 67.4% and a growth (OVCAR-8 ovarian) of 19.9%. For the same compound, the growth (OVCAR-5 ovarian) was 45.7%, the growth (OVCAR-4 ovarian) was -15.1% (active) and the growth (SK-OV-3 ovarian) was 81.2%. The growth (IGROV1 ovarian) was 26.2%, the growth (HS 578T breast) was -7.83% (active) and the growth (NCI/ADR-RES ovarian) was 32.7%.
With `COc1ccc(N2CCN(C3=C(Cl)C(=O)c4ncccc4C3=O)CC2)cc1` the growth (SR leukemia) was 0.311% (active), the growth (RPMI-8226 leukemia) was 23.2% and the growth (OVCAR-8 ovarian) was 74.8%. For the same compound, the growth (OVCAR-5 ovarian) was 112%, the growth (OVCAR-4 ovarian) was 48.2% and the growth (SK-OV-3 ovarian) was 81%. It also gave a growth (IGROV1 ovarian) of 80.7%, a growth (HS 578T breast) of 70.2% and a growth (NCI/ADR-RES ovarian) of 86.6%.
`NS(=O)(=O)c1ccc(CCn2c(-c3ccc(C(=O)O)cc3)nc(-c3ccccc3)c2-c2ccccc2)cc1` was tested, and the growth (SR leukemia) was 99.7%, the growth (RPMI-8226 leukemia) was 100% and the growth (OVCAR-8 ovarian) was 111%. For the same compound, the growth (OVCAR-5 ovarian) was 103%, the growth (OVCAR-4 ovarian) was 99.4% and the growth (SK-OV-3 ovarian) was 111%. For the same compound, the growth (IGROV1 ovarian) was 108%, the growth (HS 578T breast) was 101% and the growth (NCI/ADR-RES ovarian) was 105%.
`Brc1cc(-c2cc(-c3ccc4c(c3)OC=CO4)[nH]n2)cs1` was tested, and the growth (SR leukemia) was 60.9%, the growth (RPMI-8226 leukemia) was 81% and the growth (OVCAR-8 ovarian) was 99.4%. For the same compound, the growth (OVCAR-5 ovarian) was 115%, the growth (OVCAR-4 ovarian) was 97% and the growth (SK-OV-3 ovarian) was 86%. It also gave a growth (IGROV1 ovarian) of 66.1%, a growth (HS 578T breast) of 90% and a growth (NCI/ADR-RES ovarian) of 65.4%.
`CC[C@]12C=CCN3CC[C@@]4(c5ccc(OC)cc5N(C)[C@H]4[C@@](O)(C(=O)OC)[C@@H]1OC(=O)CCN1CCc4ccccc4C1)[C@@H]32` gave a growth (SR leukemia) of 82.2%, a growth (RPMI-8226 leukemia) of 78.4% and a growth (OVCAR-8 ovarian) of 94.9%. It also gave a growth (OVCAR-5 ovarian) of 96.3%, a growth (OVCAR-4 ovarian) of 91.2% and a growth (SK-OV-3 ovarian) of 103%. For the same compound, the growth (IGROV1 ovarian) was 81.5%, the growth (HS 578T breast) was 92% and the growth (NCI/ADR-RES ovarian) was 80.5%.
In the case of `CCN(CC)c1ccc(/C=N/NC(=O)c2ccc(NS(C)(=O)=O)cc2)cc1`, the growth (SR leukemia) is reported as 13.5%, the growth (RPMI-8226 leukemia) is reported as 42% and the growth (OVCAR-8 ovarian) is reported as 9.7% (active). It also gave a growth (OVCAR-5 ovarian) of 49.4%, a growth (OVCAR-4 ovarian) of 35.6% and a growth (SK-OV-3 ovarian) of 35.4%. It also gave a growth (IGROV1 ovarian) of 21.2%, a growth (HS 578T breast) of 65.6% and a growth (NCI/ADR-RES ovarian) of 58.3%.
For `Cc1ccc(C)c(NC2=C(Cl)C(=O)c3nc(C)ccc3C2=O)c1`, the growth (SR leukemia) was 1.99% (active), the growth (RPMI-8226 leukemia) was -41.9% (active) and the growth (OVCAR-8 ovarian) was 9.92% (active). For the same compound, the growth (OVCAR-5 ovarian) was -71.8% (active), the growth (OVCAR-4 ovarian) was -96% (active) and the growth (SK-OV-3 ovarian) was 93%. For the same compound, the growth (OVCAR-3 ovarian) was -97.4% (active), the growth (HS 578T breast) was -24.8% (active) and the growth (NCI/ADR-RES ovarian) was -6.86% (active).
For `O=C(CCCCCCNC(=O)C(O)(O)C(F)(F)F)Nc1ncc(-c2ccc(Br)cc2)s1`, the growth (SR leukemia) was 8.24% (active), the growth (RPMI-8226 leukemia) was 11.2% and the growth (OVCAR-8 ovarian) was 1.13% (active). For the same compound, the growth (OVCAR-5 ovarian) was -2.49% (active), the growth (OVCAR-4 ovarian) was 21.8% and the growth (SK-OV-3 ovarian) was -14.6% (active). For the same compound, the growth (OVCAR-3 ovarian) was -58.1% (active), the growth (HS 578T breast) was 16.6% and the growth (NCI/ADR-RES ovarian) was -4.64% (active).
With `COc1cc2oc(-c3cccc(NC(=O)[C@@H](N)C(C)C)c3)cc(=O)c2c(OC)c1OC` the growth (SR leukemia) was 76.9%, the growth (RPMI-8226 leukemia) was 88.2% and the growth (OVCAR-8 ovarian) was 99%. It also gave a growth (OVCAR-5 ovarian) of 103%, a growth (OVCAR-4 ovarian) of 107% and a growth (SK-OV-3 ovarian) of 104%. It also gave a growth (OVCAR-3 ovarian) of 108%, a growth (HS 578T breast) of 112% and a growth (NCI/ADR-RES ovarian) of 107%.

Reference: PubChem BioAssay (NCI)
